According to PubChem BioAssay (Tox21):
Records with an inconclusive call do not appear. A call without a number means that no potency is given here. Where a structure was tested more than once in an assay, its records may differ in their call. Calls of active or inactive are those of the source. Calls follow the shape of the dose curve; as a rule, active = well fitted inhibition curve with a large enough effect in the repeat runs; inconclusive = weak or mixed curves, or effect the other way; inactive = no such curve, though single readings can be large or run the other way. Residues, ends and D or L forms follow the SMILES beside them.

Each compound was assayed against Nuclear receptor ROR-gamma (Homo sapiens) (UniProt P51449) (assay: qHTS assay to identify small molecule antagonists of the retinoid-related orphan receptor gamma (ROR-gamma) signaling pathway (AID 1159521; also: nearly all actives have a fitted effect of over 50% in size; as to activity change, negative = inhibition: top concentration of the series differs between compounds)). Settings: Tet-on RORgamma CHO cells, RORE-luciferase, 16 h; series mostly up to 92.4 µM; activity change, negative = inhibition: at the top concentration.
Excerpt: U.S. Tox21 Program National Center for Advancing Translational Sciences [NCATS] NIH Chemical Genomics Center [NCGC] U.S. Environmental Protection Agency [EPA] National Institutes of Environmental Health Sciences [NIEHS] National Toxicology Program [NTP] U.S. Food and Drug Administration [FDA] Tox21 Assay Overview: Nuclear steroid hormone receptors are involved in many biological processes including inflammatory responses, cell proliferation, and apoptosis. Environmental factors or compounds disrupting these nuclear receptor pathways and gene expression may promote susceptibility to immunotoxicants and autoimmune diseases. One important group of these expression factors are the retinoid-related orphan receptors. To assess compounds that may interfere with the retinoid-related orphan receptor gamma (ROR-gamma) transcription factor, a cell-based luciferase assay was used. The CHO cell-based assay utilizes a TET-inducible ROR expression factor and ROR response element-LUC reporter gene. Reporter gene activity was induced using Doxycycline Hyclate and measured after 16 hr incubation. Tet-on ROR gamma CHO cells were used to screen against the Tox21 10K compound library for ROR gamma antagonists by quantification of decreased reporter gene activity in terms of decreased luminescence.
Tox21 Assay Protocol Summary: Tet-on ROR gamma CHO cells were dispensed at 1,000 cells in 4 uL of culture medium per well into white wall/solid bottom 1536-well plates using a Multidrop Combi (Thermo Scientific, Waltham, MA) dispenser. Following incubation at 37 C and 5% CO2 for 4 hr, 23 nL of compounds dissolved in DMSO, positive controls or DMSO only were transferred by a Pintool station (Kalypsys, San Diego, CA) and after 2 hr incubation at 37 C, one ul of 1 uM (final concentration) of Doxycycline Hyclate was added to all the wells by using a Flying Reagent Dispenser (FRD) (Aurora Discovery, San Diego, CA). After 16 hr incubation at 37 C and 5% CO2, 5 uL of ONE-Glo reagent (Promega Corporation, Madison, WI) was added to each assay plate using FRD. After 30 min incubation at room temperature, luminescence was quantified on a ViewLux plate reader (Perkin Elmer, Waltham, MA).
Potency is read from the fitted curve at half-maximal effect.

| SMILES | Potency | activity change, negative = inhibition |
| --- | --- | --- |
| CC(=O)Nc1nnc(S(N)(=O)=O)s1 | inactive |  |
| NC(=O)NC1NC(=O)NC1=O (stereo not given) | inactive |  |
| Cc1cc(=O)n(-c2ccccc2)n1C | inactive |  |
| CCCCC1C(=O)N(c2ccccc2)N(c2ccccc2)C1=O | inactive |  |
| CC(O)CN(CCN(CC(C)O)CC(C)O)CC(C)O (stereo not given) | inactive |  |
| NS(=O)(=O)c1cc(C(=O)O)c(NCc2ccco2)cc1Cl | inactive |  |
| CC1(C)[C@@H]2CC[C@@]1(C)C(=O)C2 | inactive |  |
| NC(=O)c1cnccn1 | inactive |  |
| Cn1cc[nH]c1=S | inactive |  |
| C1N2CN3CN1CN(C2)C3 | inactive |  |
| N=C(N)c1ccc(OCCCCCOc2ccc(C(=N)N)cc2)cc1 |  | -9.81% [at 42.5 µM] (inactive) |
| O=c1cc[nH]c(=S)[nH]1 | inactive |  |
| NC(N)=NC(=O)c1nc(Cl)c(N)nc1N | inactive |  |
| CC(C)[C@@H]1CC[C@@H](C)C[C@H]1O | inactive |  |
| O=C(O)CCCCCCCC(=O)O | inactive |  |
| Cc1ccc(S(=O)(=O)NC(=O)NN2CCCCCC2)cc1 | inactive |  |
| NNC(=O)c1ccncc1 | inactive |  |
| COC(=O)[C@H](Cc1ccccc1)NC(=O)[C@@H](N)CC(=O)O (H-Asp-Phe-OMe) | inactive |  |
| OCCc1ccccc1 | inactive |  |
| c1ccc2[nH]ccc2c1 | 1.35 µM (active) and inactive |  |

| SMILES | Potency | activity change, negative = inhibition |
| --- | --- | --- |
| CC(C)(Oc1ccc(C2CC2(Cl)Cl)cc1)C(=O)O (stereo not given) | inactive |  |
| CC(O)CO (stereo not given) | inactive |  |
| O=C(O)c1[nH]n(-c2ccc(S(=O)(=O)O)cc2)c(=O)c1N=Nc1ccc(S(=O)(=O)O)cc1 | inactive |  |
| CCCNC(=O)NS(=O)(=O)c1ccc(Cl)cc1 | inactive |  |
| O=C1NC(=O)c2ccccc21 | inactive |  |
| Cc1ccccc1C(OCCN(C)C)c1ccccc1 (stereo not given) |  | -15.3% [at 42.5 µM] (inactive) |
| COc1ccc2[nH]cc(CCNC(C)=O)c2c1 | inactive |  |
| NC(=O)c1ccccc1O | inactive |  |
| Nc1ccc(C(=O)O)cc1 | inactive |  |
| OC(Cn1cncn1)(Cn1cncn1)c1ccc(F)cc1F | inactive |  |
| O=C(C1CCCCC1)N1CC(=O)N2CCc3ccccc3C2C1 (stereo not given) | inactive |  |
| Nc1ccc(S(=O)(=O)c2ccc(N)cc2)cc1 | inactive |  |
| CCC1(c2ccccc2)C(=O)NCNC1=O | inactive |  |
| O=C(O)c1cc(N=Nc2ccc(S(=O)(=O)Nc3ccccn3)cc2)ccc1O | inactive |  |
| CCCN(CCC)S(=O)(=O)c1ccc(C(=O)O)cc1 | inactive |  |
| CCCCOC(=O)CC(CC(=O)OCCCC)(OC(C)=O)C(=O)OCCCC | inactive |  |
| Nc1ccn([C@H]2CC[C@@H](CO)O2)c(=O)n1 | inactive |  |
| C[C@]12C=CC(=O)C=C1CC[C@@H]1[C@@H]2[C@@H](O)C[C@@]2(C)[C@H]1CC[C@]2(O)C(=O)CO | inactive |  |
| Nc1ccc(O)c(C(=O)O)c1 | inactive |  |
| Cc1ccc(O)cc1 | inactive |  |
